Experimental findings from PubChem BioAssay AID588674 (Broad Institute, 2011) are described below.

SMILES strings stand for the structures. Screen size: about 360,000 compounds; about 1,800 (0.5%) were called active. Shown is part of a subset that was picked to be rich in actives. Unmarked numbers belong to inactive results.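 How the source made its calls: active means mean inhibition of at least 75% with every replicate also reaching 75%; inconclusive means mean inhibition at least 75% but some replicate below; inactive means mean inhibition below 75%.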

This assay in a line: Shn3 3'UTR reporter decrease in osteoblasts – cell-based, Clone20 osteoblasts, firefly luciferase, set 2, Schnurri-3 inhibitor project, primary screen (AID 588674).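 Further: 0% = median of neutral control wells and 100% = pilot-screen positive control compound.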 The note with it: Clone20 osteoblast Shn3 3'UTR firefly luciferase, 24 h; at 12.5 µM; active compounds read high.
Broadly, the inhibition is the change of the read-out against control, counted positive when it falls. With `CCCCCCCCCCCCn1ccc(=N)cc1`, the inhibition was 90.6% (active).

As for `Clc1ccc2nc3c(c(-c4ccccc4)c2c1)CNCC3`, the inhibition is 14.4%. With `Cc1ccc(S(=O)(=O)N(C)c2ccc(C(=O)NCC3(N(C)C)CCCCC3)cc2)cc1` the figure was -2.63%; with `O=C1NC(=O)C(CCc2ccccn2)(Cc2cccc(Cl)c2Cl)C(=O)N1c1ccc(Br)cc1` (stereo not given), 13.7%; with `CCC(C)(O)C(=O)OC1C(=O)OC2CC3C(C)=CC(=O)C(O)C3(C)C3C4(O)OCC23C1C(C)C4O` (stereo not given), 91.5% (active).

For the compound `Cc1ccc(N2C(=O)NC(=O)C(CCc3ccncc3)(Cc3cccc(Cl)c3Cl)C2=O)cc1` (stereo not given), the inhibition was -0.01%. With `Nc1ccc(C(=O)N/N=C2/CN3CCC2CC3)cc1` the figure was -22.5%. With `CC(=O)OC1C2(CC3N4C(=O)C5(CO)SSC4(CC31O)C(=O)N5C)OC(C)C(C)(C)C2=O` (stereo not given) the figure was 98.1% (active). To `O=C(c1ccccc1)C(O)(CN1CCCCC1)c1ccccc1` (stereo not given) belongs 5.93%; to `Cc1ccc(C2CN(C)CC2C(=O)c2ccc(F)cc2)cc1` (stereo not given), 6.66%; to `O=C1C2CCN(CC2)C1(CO)CO`, -25.5%. As to `CCN1C(=O)C(=Cc2c(C)n(CC(=O)NCC3CCCO3)c3ccccc23)C(=O)N(CC)C1=S` (stereo not given), the inhibition was 1.7%. To `CN1C2C=C(N(C(=O)c3ccc(Cl)cc3)c3ccccc3)CC1CC2` (stereo not given) belongs -7.65%; to `C[C@]12CCC3C(CC[C@H]4[C@H](O)[C@H](O)CC[C@]34C)C1CCC2=O` (stereo not given in full), -16.7%; to `CCC(=O)c1ccc(OCC(=O)N2CCN(CC(=O)Nc3ccc(C)cc3)CC2)cc1`, 19.6%.
